From PubChem BioAssay (NCATS)
Records with an inconclusive call do not appear. Entries that show only a call come without a potency. Active and inactive are the calls of the source. Calls follow the shape of the dose curve; as a rule, active = well fitted curve in the direction sought with a large enough effect; inconclusive = small, poorly fitted or top-dose-only effect, or another doubt; inactive = no such curve, though single readings can be large; an effect the other way counts as inactive or inconclusive.

Key:
[1] = NCATS anti-infectives library activity on HEK293 viability as a counter-qHTS vs the C. elegans viability qHTS (AID 1745854)
How it was run: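 CellTiter-Glo luminescence, read on a CCD imager, scored viability of HEK293 cells after 24 hr compound exposure at 37C. Library tested in several concentrations, 1:5 steps, up to 41.7 uM; digitonin served as control.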

[2] = molecular target: Tyrosyl-DNA phosphodiesterase 1 (Homo sapiens) (UniProt Q9NUW8); assay: Confirmation Assay for Inhibitors of Tyrosyl-DNA Phosphodiesterase (TDP1) (AID 489007); conditions: recombinant human TDP1 enzymatic activity, dose-response; also: potency is read from the fitted curve at half-maximal effect; nearly all actives have a fitted effect of over 40% in size
How it was run: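 AlphaScreen read-out: streptavidin donor and anti-FITC acceptor beads (10 ug/ml) bind intact substrate, so Tdp1 removal of tyrosine-FITC lowers signal. Enzyme 1 nM, substrate 15 nM, 5 min reaction at room temperature after 15 min compound preincubation.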

[3] = molecular target: Rap guanine nucleotide exchange factor 3 (Homo sapiens) (UniProt O95398); assay: Confirmatory qHTS for agonist of cAMP-regulated guanine nucleotide exchange factor 3 (EPAC1) (AID 1645881);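 also: EPAC1 catalysed release of BODIPY-GDP from Rap1B seen as fluorescence loss; nearly all actives have a fitted effect of over 75% in size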
[4] = molecular target: Rap guanine nucleotide exchange factor 4 (Homo sapiens) (UniProt Q8WZA2); assay: Confirmatory qHTS for antagonist of cAMP-regulated guanine nucleotide exchange factor 4 (EPAC2) (AID 1645885); also: nearly all actives have a fitted effect of over 25% in size
[5] = molecular target: Rap guanine nucleotide exchange factor 3 (Homo sapiens) (UniProt O95398); assay: Counterscreen qHTS for agonist of cAMP-regulated guanine nucleotide exchange factor 3 (EPAC1) (AID 1645889); also: nearly all actives have a fitted effect of over 40% in size
How it was run: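 Measured: fluorescence of BODIPY-GDP bound to Rap1B, which falls as exchange proceeds. Conditions include 50 uM competing GDP, 5 and 30 min reads, and a later cAMP challenge for antagonist detection.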

Tyrosyl-DNA phosphodiesterase 1 (Homo sapiens), sequence (Q9NUW8 whole entry, looked up): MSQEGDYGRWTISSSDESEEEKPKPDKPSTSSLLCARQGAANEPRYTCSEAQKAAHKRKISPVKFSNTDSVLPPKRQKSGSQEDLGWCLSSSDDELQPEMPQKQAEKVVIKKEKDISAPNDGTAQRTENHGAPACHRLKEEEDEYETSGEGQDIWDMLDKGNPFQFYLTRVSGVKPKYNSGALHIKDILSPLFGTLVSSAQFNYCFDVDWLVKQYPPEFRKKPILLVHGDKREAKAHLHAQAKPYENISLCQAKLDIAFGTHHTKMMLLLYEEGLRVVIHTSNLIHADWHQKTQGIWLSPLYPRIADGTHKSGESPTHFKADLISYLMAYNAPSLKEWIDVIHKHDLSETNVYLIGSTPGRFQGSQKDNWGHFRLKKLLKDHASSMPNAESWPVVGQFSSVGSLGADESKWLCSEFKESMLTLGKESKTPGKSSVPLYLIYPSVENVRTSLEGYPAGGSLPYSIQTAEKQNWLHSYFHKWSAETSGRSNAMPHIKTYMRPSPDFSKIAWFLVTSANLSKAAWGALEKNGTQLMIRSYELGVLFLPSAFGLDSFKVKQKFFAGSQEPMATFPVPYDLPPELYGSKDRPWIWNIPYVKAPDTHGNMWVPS
Rap guanine nucleotide exchange factor 3 (Homo sapiens), sequence (O95398 whole entry, looked up): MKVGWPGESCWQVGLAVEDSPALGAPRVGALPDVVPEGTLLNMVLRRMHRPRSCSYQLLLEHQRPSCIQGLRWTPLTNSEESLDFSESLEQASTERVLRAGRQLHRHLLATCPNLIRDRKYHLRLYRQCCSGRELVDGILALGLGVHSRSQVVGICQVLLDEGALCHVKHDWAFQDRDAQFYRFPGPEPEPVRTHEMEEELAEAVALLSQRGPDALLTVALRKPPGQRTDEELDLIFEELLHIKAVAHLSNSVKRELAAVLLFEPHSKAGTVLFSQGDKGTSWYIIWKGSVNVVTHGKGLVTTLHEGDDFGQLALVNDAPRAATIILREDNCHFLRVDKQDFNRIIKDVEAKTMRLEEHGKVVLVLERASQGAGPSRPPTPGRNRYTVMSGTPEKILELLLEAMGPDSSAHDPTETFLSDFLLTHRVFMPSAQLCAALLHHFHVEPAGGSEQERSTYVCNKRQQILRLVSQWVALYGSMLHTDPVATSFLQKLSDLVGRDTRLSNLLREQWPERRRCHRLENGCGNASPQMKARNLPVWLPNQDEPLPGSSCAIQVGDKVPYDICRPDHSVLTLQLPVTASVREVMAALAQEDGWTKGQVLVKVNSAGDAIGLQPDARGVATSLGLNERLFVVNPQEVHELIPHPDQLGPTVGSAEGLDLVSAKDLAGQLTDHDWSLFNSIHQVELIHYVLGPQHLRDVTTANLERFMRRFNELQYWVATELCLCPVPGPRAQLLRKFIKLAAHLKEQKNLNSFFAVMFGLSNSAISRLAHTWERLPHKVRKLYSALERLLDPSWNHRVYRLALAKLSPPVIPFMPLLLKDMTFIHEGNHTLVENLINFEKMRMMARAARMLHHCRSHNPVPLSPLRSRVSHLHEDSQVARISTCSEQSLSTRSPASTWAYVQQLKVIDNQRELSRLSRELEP
Rap guanine nucleotide exchange factor 4 (Homo sapiens), sequence (Q8WZA2 whole entry, looked up): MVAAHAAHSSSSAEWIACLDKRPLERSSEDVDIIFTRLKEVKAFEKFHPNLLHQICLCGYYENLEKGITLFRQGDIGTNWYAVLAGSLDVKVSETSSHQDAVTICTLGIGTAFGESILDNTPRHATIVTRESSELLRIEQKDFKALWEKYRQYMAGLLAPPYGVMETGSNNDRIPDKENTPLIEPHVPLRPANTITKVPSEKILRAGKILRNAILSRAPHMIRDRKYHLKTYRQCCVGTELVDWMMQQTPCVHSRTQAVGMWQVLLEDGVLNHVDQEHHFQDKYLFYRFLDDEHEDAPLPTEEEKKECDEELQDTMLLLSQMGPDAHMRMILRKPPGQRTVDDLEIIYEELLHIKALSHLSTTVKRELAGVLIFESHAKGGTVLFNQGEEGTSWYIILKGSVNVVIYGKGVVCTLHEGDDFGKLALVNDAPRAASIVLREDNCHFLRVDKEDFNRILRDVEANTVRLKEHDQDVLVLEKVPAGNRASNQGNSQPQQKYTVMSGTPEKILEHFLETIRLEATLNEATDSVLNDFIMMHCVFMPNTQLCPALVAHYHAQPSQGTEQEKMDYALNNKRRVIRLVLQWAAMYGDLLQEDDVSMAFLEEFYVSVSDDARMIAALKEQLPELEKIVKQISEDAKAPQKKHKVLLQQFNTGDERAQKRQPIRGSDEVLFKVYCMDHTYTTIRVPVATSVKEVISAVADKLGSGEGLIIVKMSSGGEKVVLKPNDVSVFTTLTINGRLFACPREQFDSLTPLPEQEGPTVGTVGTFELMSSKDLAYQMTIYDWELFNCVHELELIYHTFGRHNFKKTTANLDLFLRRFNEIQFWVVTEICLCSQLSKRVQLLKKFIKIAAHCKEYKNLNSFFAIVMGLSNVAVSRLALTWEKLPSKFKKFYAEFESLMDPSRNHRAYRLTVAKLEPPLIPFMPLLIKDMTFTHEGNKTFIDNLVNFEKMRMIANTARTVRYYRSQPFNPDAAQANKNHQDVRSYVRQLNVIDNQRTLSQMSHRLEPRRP

SMILES | Potency [1] | Potency [2] | Potency [3] | Potency [4] | Potency [5]
O=c1ccc2ccc3occc3c2o1 | inactive | – | – | – | –
CN1CCN2c3ccc(N)cc3CC3(C(=O)NC(=O)NC3=O)C2C1 (stereo not given) | – | 14.1 µM (active) | inactive | inactive | inactive
